Screen size: about 230,000 compounds; about 1,000 (0.43%) were called active. Only a selection was taken, and actives are over-represented in it overall. Unmarked numbers belong to inactive results. Calls follow the shape of the dose curve; as a rule, active = well fitted inhibition curve with a large enough effect (not every such curve was filed as active); inactive = no such curve, though single readings can be large or run the other way.
% is scaled to controls: 0 for no effect and ±100 for the full control effect; potency is read from the fitted curve at half-maximal effect.

Guanine nucleotide-binding protein G(i) subunit alpha-1 (Homo sapiens), sequence (P63096 whole entry, looked up): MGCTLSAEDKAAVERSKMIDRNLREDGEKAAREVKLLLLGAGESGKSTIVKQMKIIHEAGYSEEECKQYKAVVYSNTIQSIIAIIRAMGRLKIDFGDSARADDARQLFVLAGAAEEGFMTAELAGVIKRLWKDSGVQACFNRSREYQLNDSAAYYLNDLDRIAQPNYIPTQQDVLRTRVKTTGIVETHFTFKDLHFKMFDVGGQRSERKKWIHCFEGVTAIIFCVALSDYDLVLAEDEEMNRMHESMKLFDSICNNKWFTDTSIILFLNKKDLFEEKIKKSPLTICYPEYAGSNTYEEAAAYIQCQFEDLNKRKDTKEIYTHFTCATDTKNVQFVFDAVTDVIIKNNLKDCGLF

This assay concerns the target Guanine nucleotide-binding protein G(i) subunit alpha-1 (Homo sapiens) (UniProt P63096). Briefly: qHTS Assay for Inhibitors of RGS12 GoLoco Motif Activity (Red Fluorophore). Also: nearly all actives have a fitted effect of over 30% in size. As to conditions: Gai1:RGS12 GoLoco peptide FP, rhodamine, 10 min; series mostly up to 61.6 µM; activity, negative = inhibition: at the top concentration. The source says:
Assay Submitter: Siderovski, David P, University of North Carolina at Chapel Hill
Screening Center PI: Austin, C.P.
Screening Center: NIH Chemical Genomics Center [NCGC]
G-protein-coupled receptors (GPCRs) are major targets for drug discovery. The regulator of G-protein signaling (RGS)-protein family has important roles in GPCR signal transduction. RGS proteins contain a conserved RGS-box, which is often accompanied by other signaling regulatory elements. RGS proteins accelerate the deactivation of G proteins to reduce GPCR signaling; however, some also have an effector function and transmit signals. Combining GPCR agonists with RGS inhibitors should potentiate responses, and could markedly increase the agonist's regional specificity. The diversity of RGS proteins with highly localized and dynamically regulated distributions in brain makes them attractive targets for pharmacotherapy of central nervous system disorders. […] A complex of Gai1 and fluorescently labeled G-alpha-binding peptide (the "GoLoco motif") derived from RGS12 is incubated with library members. Inhibitors of the binding are detected by a decrease in the fluorescence polarization (FP) of the fluorophore. Protein was supplied by Prof. David Siderovski, University of North Carolina at Chapel Hill.
Assay Buffer: 10 mM Tris-HCl, 150 mM NaCl, 0.1 mM GDP (prepared fresh), and 0.05% NP40 at pH 7.5.
15 nM Rhodamine labeled peptide/25 nM protein in columns 1, 2, 5 - 48. Titration of unlabeled peptide control ([H][…][NH2], custom synthesized and HPLC-purified by Tufts University Core Facility) from 20 mM, then 1:2 dilution, 16-point in duplicate, pin-transferred to column 2, rows 1 to 32. Column 1 is neutral.
Rhodamine-labeled peptide (Rhodamine-[…]-NH2) was custom-synthesized and HPLC-purified by Invitrogen (Carlsbad, CA).
Four uL of reagents were dispensed to 1536-well Greiner black solid-bottom plates. Compounds and controls (23 nL) were transferred via Kalypsys PinTool. The plates were incubated for 10 min at room temperature, and then read on ViewLux (Perkin-Elmer) High-throughput CCD imager using BODIPY for the rhodamine-labeled decapeptide probe. During dispense, reagent bottles were kept submerged into 4 deg C water bath and all liquid lines were covered with aluminum foil to minimize probe and protein degradation. All screening operations were performed on a Kalypsys robotic system (Kalypsys, Inc., San Diego, CA) containing one RX-130 and two RX-90 anthropomorphic robotic arms.
For orientation: Quantitative high-throughput screening tests each substance at several concentrations.
As to `NCC[Se][Se]CCN`, the Potency is 0.631 µM (active). For the compound `CO[C@@H]1C[C@@H](C[C@H]2CC[C@H](C)[C@@H]([C@@H](C)C(=O)O)O2)O[C@]2(O[C@](C)([C@H]3CC[C@@](C)(C4OC([C@H]5O[C@@](O)(CO)[C@H](C)C[C@@H]5C)C[C@@H]4C)O3)C[C@H]2C)[C@@H]1C` (stereo not given in full), the “activity, negative = inhibition” value was 2.64%. On the same count and under the same terms, under `O=C(O)C1C2CCC(O2)C1C(=O)O` (stereo not given) stands 10.6%. The same measure, in the same setting: the value for `CC(=O)O[C@H]1CC[C@@]2(C)[C@@H](CC[C@H]3[C@H]2CC(=O)[C@]2(C)[C@@H]3C[C@@H](N3CC3)[C@H]2C(C)=O)C1` was 4.86% [at 14.2 µM]. Turning to `CNC(C)[C@@H](O)c1ccccc1` (stereo not given in full), the Potency is 7.94 µM (active). As to `Cc1cc(-c2ccc(N)c(C)c2)ccc1N`, the Potency was 25.1 µM (active). For `CN(C)[C@@H]1C(=O)C(C(N)=O)=C(O)[C@@]2(O)C(=O)C3=C(O)c4c(O)cccc4[C@@](C)(O)C3CC12` (stereo not given in full), the “activity, negative = inhibition” value was -6.35%. Same read-out and setting: the value for `CC(C)(c1ccccc1)c1ccc(O)cc1` was -5%. The same measure, in the same setting: the value for `CC(=O)c1c(O)c(C)c(O)c(Cc2c(O)c3c(c(C(=O)/C=C\c4ccccc4)c2O)OC(C)(C)C=C3)c1O` was 5.48%. For the compound `COc1ccccc1N=C1SCCCN1C`, the Potency is 3.16 µM (active).

Regarding `Cc1ccc(S(=O)(=O)O[C@H]2CN3CCC2CC3)cc1`, the activity, negative = inhibition was -0.505% [at 14.2 µM]. On the same count and under the same terms, the value for `COc1ccccc1N=Nc1c(O)[nH]c(=S)[nH]c1=O` was 28.9%. On the same count and under the same terms, under `CS(=N)(=O)CC[C@H](N)P(=O)(O)O` (stereo not given in full) stands 3.42% [at 14.2 µM]; under `CC[C@@](O)(C(=O)O)c1cc2n(c(=O)c1CO)Cc1cc3ccccc3nc1-2`, -0.459% [at 14.2 µM]; under `CC(C)CC(C)Nc1ccc(Nc2ccccc2)cc1` (stereo not given), 0.206%.

For the compound `CN(C)C1C(=O)C(C(N)=O)=C(O)[C@@]2(O)C(=O)C3=C(O)c4c(O)cccc4[C@@](C)(O)C3C[C@@H]12` (stereo not given in full), the “activity, negative = inhibition” value is 0.74%. Still for that read-out and setting: under `C[C@@]12CC[C@H](O)C[C@@H]1CC[C@@H]1[C@@H]2CC[C@@]2(C)[C@@H](C3=CC(=O)OC3)[C@H](O)C[C@]12O` stands 3.75% [at 14.2 µM]; under `Fc1ccc(C(OCCN2CCN(C/C=C\c3ccccc3)CC2)c2ccc(F)cc2)cc1`, 12.7%; under `CCCCN1C2CCC1CC(OC(c1ccc(F)cc1)c1ccc(F)cc1)C2` (stereo not given), 8.26%. As for `CC(=O)OC1C2CCC3C1(CC(O)[C@@]1(O)[C@@H](CC(O)C1(C)C)[C@]3(C)O)C[C@@]2(C)O` (stereo not given in full), the Potency is 25.1 µM (active). As to `CC(C)CCC1(CCN)C(=O)NC(=O)NC1=O`, the activity, negative = inhibition was 2.09% [at 14.2 µM]. The same measure, in the same setting: the value for `C[C@H](Br)C(=O)N[C@H](CO)C(=O)O` was 5.42% [at 14.2 µM]; that for `ClC(Cl)=C(Cl)C(Cl)=C(Cl)Cl` was 5.03%; that for `CCN(CC)CCn1ncc2c(N)ncnc21` was 8.05% [at 14.2 µM]. In the case of `OC(CNC1CCCCC1)c1ccccc1` (stereo not given), the “activity, negative = inhibition” value was 5.96%. Still for that read-out and setting: under `CN1[C@@H]2CC[C@H]1CC(OC(=O)c1cc(Cl)cc(Cl)c1)C2` (stereo not given in full) stands -5.38%; under `O=C(O)C(=O)Cc1ccc2c(c1)OCO2`, -7.42% [at 14.2 µM]; under `CC(C)(Cc1c[nH]c2ccc(Cl)cc12)NCCOc1ccccc1OCC1CC1`, “inactive”.

As for `C[N+]12CN3CN(CN(C3)C1)C2`, the Potency is 8.91 µM (active). Turning to `CC(C)(O)/C=C\C(=O)[C@](C)(O)[C@H]1[C@H](O)C[C@]2(C)[C@@H]3CC=C4[C@@H](C=C(O)C(=O)C4(C)C)[C@]3(C)C(=O)C[C@@]12C`, the activity, negative = inhibition was 6.59% [at 14.2 µM].

(Values after PubChem BioAssay AID880 (National Center for Advancing Translational Sciences (NCATS), 2007).)
